These results are taken from PubChem BioAssay AID504332 (National Center for Advancing Translational Sciences (NCATS), 2011).

Structures are written as SMILES. The campaign covered roughly 350,000 compounds. About 31,000 (8.9%) were called active. Roughly 15% stayed inconclusive and do not appear here. The list comes from a sample in which actives are over-represented; it also holds similar structures and randomly drawn compounds. A number with no mark means an inactive call. Calls follow the shape of the dose curve; as a rule, active = well fitted inhibition curve with a large enough effect; inconclusive = small, poorly fitted or top-dose-only effect; inactive = no such curve, though single readings can be large or run the other way.
% is scaled to controls: 0 for no effect and ±100 for the full control effect; potency is read from the fitted curve at half-maximal effect.

Chain of Histone-lysine N-methyltransferase EHMT2 (Homo sapiens) (Q96KQ7 913-1193 limits assumed): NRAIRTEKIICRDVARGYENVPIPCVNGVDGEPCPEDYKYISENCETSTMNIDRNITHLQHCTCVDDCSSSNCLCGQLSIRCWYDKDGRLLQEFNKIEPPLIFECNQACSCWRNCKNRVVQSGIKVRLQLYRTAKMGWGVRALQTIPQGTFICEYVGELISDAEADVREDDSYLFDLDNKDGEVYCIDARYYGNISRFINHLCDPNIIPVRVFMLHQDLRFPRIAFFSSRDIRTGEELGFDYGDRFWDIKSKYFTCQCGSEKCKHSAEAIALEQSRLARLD

This assay concerns the target Histone-lysine N-methyltransferase EHMT2 (Homo sapiens) (UniProt Q96KQ7). Briefly: qHTS Assay for Inhibitors of Histone Lysine Methyltransferase G9a. Also: nearly all actives have a fitted effect of over 75% in size. The note with it: G9a H3K9 monomethylation, AlphaScreen, 2 h; series mostly up to 59 µM; activity, negative = inhibition: at the top concentration. The method, boiled down:
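Chemiluminescent proximity detection of H3K9 monomethylation, read after 10 min bead incubation in the dark. Reaction: 20 nM G9a, 500 nM biotin-H3K9 peptide, 20 uM SAM cofactor, 2 h, room temperature, following 15 min enzyme-compound preincubation.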
As for `COc1ccc(/C=C/C(=O)Nc2ccc3c(c2)OCCO3)cc1OC`, the “activity, negative = inhibition” value was -16.2%.
In the case of `c1ccc(COc2nsnc2N2CCOCC2)cc1`, the Potency is 14.1 µM (active).
With `COc1ccc(-c2c(C)c3ccc(O)c(CN4CCCC4)c3oc2=O)cc1OC`, the “activity, negative = inhibition” value was 13.2%.
For `CC1CCCN(C(=O)CN2C(=O)c3ccccc3S2(=O)=O)C1` (stereo unspecified), the activity, negative = inhibition is 6.05% [at 2.33 µM].
Still for that read-out and setting: the same measure for `O=C(NCCc1ccccc1)C(=O)NCC(c1ccco1)S(=O)(=O)c1ccccc1` (stereo unspecified): -6.5%.
On to `CCSc1nnc(NC(=O)c2cc(=O)c3cc(C)c(C)cc3o2)s1`, for which the “activity, negative = inhibition” value was -6.05%.
The same measure, in the same setting: the same measure for `COc1ccc(S(=O)(=O)N2CCN(c3ccc(F)cc3)CC2)cc1-c1noc(C)n1`: 6.56%.
On the same count and under the same terms, the same measure for `Cc1ccc(Nc2ccccc2N)cc1`: -112%.
`CCOc1ccc(NS(=O)(=O)c2ccc(C(=O)NCC(c3ccccc3OC)N3CCCC3)cc2)cc1` (stereo unspecified): the Potency is 1.26 µM (active).
On to `O=C(Nc1ccc(Cl)cc1)C1c2cccc[n+]2CC(=O)N1Cc1ccc2c(c1)OCO2` (stereo unspecified), for which the Potency was 22.4 µM (active).
In the case of `Cc1csc(Nc2ccc(Cl)cc2)[n+]1-c1ccc(Cl)cc1`, the Potency was 20 µM (active).
In the case of `CC1=C(C(=O)Nc2ccccc2Cl)C(c2cccs2)n2ncnc2N1` (stereo unspecified), the “activity, negative = inhibition” value was 0.0916%.
Same read-out and setting: next, `COc1ccc(Cl)cc1NC(=O)CCn1c(=O)c2cccn2c2ccccc21`: -4.8%; `CCOc1ccc(N(CC)C(=O)c2cc3c(=O)oc4ccccc4c3s2)cc1`: 10.3%; `Cc1cccc(C2=N/C(=C/c3cccs3)C(=O)O2)c1`: -37.5% [at 102 µM].
`COC(=O)C1=C(C(=O)OC)C(c2cc([N+](=O)[O-])ccc2O)c2sc(=O)[nH]c2S1` (stereo unspecified): the Potency was 44.7 µM (active).
Turning to `CCc1cccc(NC(=O)C2CCCN(S(=O)(=O)c3ccc4[nH]c(=O)ccc4c3)C2)c1` (stereo unspecified), the “activity, negative = inhibition” value was -12.2%.
On the same count and under the same terms, next, `CCOC(=O)c1ccc(N2C(=O)CC(N3CC(C)OC(C)C3)C2=O)cc1` (stereo unspecified): -40.5%; `COC(=O)c1cccc(Cn2nnc3sc4c(c3c2=O)CCC(C(C)(C)C)C4)c1` (stereo unspecified): -31.9%.
On to `CCOC(=O)c1c(-n2cnnn2)sc(C)c1C`, for which the Potency was 8.91 µM (active).
As to `CCCCN(C)CCNC(=O)CSCc1ccc(C)cc1`, the Potency is 3.55 µM (active).
The same measure, in the same setting: next, `COc1ccc2cc(-c3nc(Cl)c4c5c(sc4n3)CC(C)CC5)c(=O)oc2c1` (stereo unspecified): “inactive”.
As for `CC1(C)CC(CCC(=O)Nc2ccccc2Cl)C(=O)O1` (stereo unspecified), the “activity, negative = inhibition” value is 20.1%.
For `Fc1ccc(COc2cccc(-c3n[nH]c(=S)o3)c2)cc1`, the Potency is 5.01 µM (active).
In the case of `CC1CC(C)(C)CC2(C1)NC(=O)N(CC(=O)Nc1nccs1)C2=O` (stereo unspecified), the “activity, negative = inhibition” value was 13.6% [at 0.501 µM].
Regarding `CN1CCN(c2ccc(NC(=O)c3cc(Cl)c4c(c3)OCCO4)cc2)CC1`, the Potency is 50.1 µM (active).
For the compound `Cc1cccc(C(=O)Nc2ccc(S(=O)(=O)N3CCCCC3c3cccnc3)cc2)c1` (stereo unspecified), the “activity, negative = inhibition” value is 2.32%.
Same read-out and setting: the same measure for `CC(C)C12CN3CC(C(C)C)(CN(C1)C3c1ccc(OCc3ccccc3)cc1)C2=O` (stereo unspecified): 0.192%.
On to `COc1cccc(C2CC(c3cccs3)=NN2C(=O)CSC2=NCCS2)c1OC` (stereo unspecified), for which the “activity, negative = inhibition” value is -1.42% [at 102 µM].
Still for that read-out and setting: next, `Cc1cc(C)cc(NC(=S)NCc2ccc(F)cc2)c1`: -8.23%.
For `COc1ccc(NC(=O)c2sc3nc[nH]c(=O)c3c2C)cc1`, the “activity, negative = inhibition” value was 8.43%.
Take `COc1ccc(-c2nc(Cn3c(=O)cc(C)c4c(C)nn(-c5ccccc5)c43)c(C)o2)cc1OC`: the “activity, negative = inhibition” value is 6.04%.
Same read-out and setting: next, `Cc1ccc(C)c(Cn2c(CCCNC(=O)C3CCCCC3)nc3ccccc32)c1`: -1.95%.
Take `CCN(CC)c1ccc(NC(=O)CN2CCN(CC(=O)Nc3ccc(Cl)cc3)CC2)cc1`: the Potency was 7.08 µM (active).
On to `FC(F)(F)c1nc2ccccc2nc1N/N=C/c1ccc(Cl)cc1`, for which the “activity, negative = inhibition” value is 48.3%.
Take `C=CCn1c(SCc2ccc(C(=O)NCCO)cc2)nc2ccccc2c1=O`: the “activity, negative = inhibition” value was -5.22% [at 102 µM].
Turning to `O=C(NCCC1CCCCN1S(=O)(=O)c1ccc(Cl)cc1)C(=O)NCc1ccco1` (stereo unspecified), the “activity, negative = inhibition” value was -5.87% [at 0.501 µM].
In the case of `CCOc1cc(C(=O)Nc2nnc3n2CCS3)cc(OCC)c1OCC`, the “activity, negative = inhibition” value is 35.3%.
The same measure, in the same setting: the same measure for `CCC(C(=O)N1CCN(S(=O)(=O)c2sc(C(=O)O)c(C)c2C(=O)O)CC1)c1ccccc1` (stereo unspecified): -9.12% [at 2.33 µM]; for `O=C(COc1ccc(/C=N/NS(=O)(=O)c2ccccc2)cc1)NCCc1ccccc1`: -4.68% [at 2.33 µM].
In the case of `Cc1ccc(NC(=O)Cn2cnc3nc4c(cc3c2=O)CCCC4)cc1Cl`, the “activity, negative = inhibition” value was 2.05%.
`CN(CC(=O)Nc1ccccc1C(F)(F)F)C(=O)Cc1ccccc1F`: the Potency was 50.1 µM (active).
Take `CCN1C(=NCCc2cccnc2)N[C@@H](c2ccccc2)[C@H](C(=O)OC)[C@H]1C`: the “activity, negative = inhibition” value was -5.2% [at 12.7 µM].
On to `Cc1ccc(CNC(=O)CSc2c3c(nc4cc(Cl)ccc24)CCCC3)cc1`, for which the “activity, negative = inhibition” value was -3.31%.
Same read-out and setting: next, `CC(=O)c1ccc(N2CCN(CC(=O)Nc3ccccc3N3CCOCC3)CC2)cc1`: -4.9%.
On the same count and under the same terms, next, `N#Cc1ccsc1NC(=O)CN1CCCCC1`: -24.5% [at 102 µM]; `Cc1ccc2oc(=O)c3cnn(CC(=O)N4CCN(c5cccc(Cl)c5)CC4)c3c2c1`: -0.798%.
On the same count and under the same terms, the same measure for `CCOC(=O)N1CCN(CC(=O)Nc2ccc(F)cc2)CC1`: -2.68% [at 102 µM]; for `CCCCc1ccc(NC(=S)NCCCN2CCOCC2)cc1`: 31.4% [at 12.7 µM].
Consider `COc1ccc(CNC(=O)CC2Oc3ccc(C)cc3NC2=O)cc1` (stereo unspecified), for which the “activity, negative = inhibition” value was 7.92%.
Still for that read-out and setting: next, `Cc1cc(C(=O)O)ccc1[N+](=O)[O-]`: 3.38% [at 0.501 µM].
The same measure, in the same setting: next, `COCCNS(=O)(=O)c1cc(-c2nn3c(C)nnc3c3ccccc23)ccc1C`: -0.274%; `O=C(O)CSc1ccc(S(=O)(=O)N2CCCC2)cn1`: -37.2% [at 2.33 µM]; `CCOCCCNC(=O)c1c(NC(=O)c2nc(SC)ncc2Cl)sc2c1CCCC2`: -0.0709%.
Regarding `COc1cccc(CNC(=O)C2CC(=O)N(C3CCCCCCC3)C2)c1` (stereo unspecified), the “activity, negative = inhibition” value was 14.8%.
For `COc1ccc(CN2CCCC(CNC(=O)c3ccc(F)cc3)C2)cc1OC` (stereo unspecified), the “activity, negative = inhibition” value was 31.5% [at 102 µM].
On the same count and under the same terms, the same measure for `Cc1ccccc1OCC(=O)Nc1ccc(S(=O)(=O)N2CCOCC2)cc1`: 2.97% [at 102 µM].
Same read-out and setting: the same measure for `CCCCN(C(=O)c1nn(C)c(=O)c2ccccc12)c1c(N)n(CCC)c(=O)[nH]c1=O`: -30.6% [at 12.7 µM].
`COc1cccc2[nH]c(C(=O)NCCc3ccccc3)cc12`: the “activity, negative = inhibition” value was 21.5% [at 102 µM].
Turning to `COc1cccc(C(=O)Nc2ccc3nc4n(c(=O)c3c2)CCCCC4)c1`, the “activity, negative = inhibition” value is 1.5%.
Still for that read-out and setting: next, `N#C/C(=C/c1ccc(-c2ccccc2[N+](=O)[O-])o1)C(=O)NCCN1CCCCC1`: 16.8% [at 12.7 µM].
As to `N#Cc1cccc(CSc2ncnc(N)n2)c1`, the “activity, negative = inhibition” value was -30.5% [at 2.33 µM].
Same read-out and setting: next, `Cc1ccnc(NC(=O)C(C)N2C(=O)c3ccccc3C2=O)c1` (stereo unspecified): 10.7% [at 102 µM]; `COc1ccc(NC(=O)CC2SC(N3CCCCC3)=NC2=O)cc1OC` (stereo unspecified): 29.8% [at 12.7 µM].
Same read-out and setting: the same measure for `O=C(c1ccc(Cl)c([N+](=O)[O-])c1)N1CCN(c2ccccc2)CC1`: -43.7% [at 102 µM]; for `COc1cccc(CNC(=O)CN2C(=O)CCc3cc(S(=O)(=O)N4CCOCC4)ccc32)c1`: 23.9%; for `Cc1ccc(C(=O)NCCSc2c(C)[nH]c3ccccc23)cc1C`: -33%.
Consider `COc1ccc(C(C[N+](=O)[O-])n2nc(C)cc2C)cc1` (stereo unspecified), for which the Potency is 6.31 µM (active).
As to `Cc1cccc(NC(=O)c2cccc(S(=O)(=O)N3CCCC3)c2)n1`, the “activity, negative = inhibition” value was -27.4% [at 102 µM].
As for `S=c1[nH]nc2c3c4c(sc3ncn12)CCCC4`, the Potency was 1.12 µM (active).
As for `Cc1cccc(C)c1Nc1nnc(SCC(=O)Nc2sccc2C#N)s1`, the “activity, negative = inhibition” value was -7.51%.
With `Cc1cc(C(F)F)nn1CC(=O)NC1CCCCCC1`, the Potency is 79.4 µM (active).
For the compound `COCCn1c(SCC(=O)c2cc(C)ccc2C)nc2cc(C(=O)NC3CCCC3)ccc2c1=O`, the “activity, negative = inhibition” value was -6.47%.
The same measure, in the same setting: next, `COc1ccccc1NC(=O)C1=C(C)NC(=O)NC1c1ccc(C)s1` (stereo unspecified): -35.5% [at 102 µM]; `Cc1nn(CC(=O)Nc2nc3ccccc3s2)c(C)c1[N+](=O)[O-]`: 11.1% [at 0.501 µM].
Consider `COc1ccc(OCCC(=O)c2ccc(OC)cc2)cc1`, for which the activity, negative = inhibition was -34.9% [at 102 µM].
Regarding `Cn1c(-c2ccco2)nc2cc3ccccc3cc21`, the “activity, negative = inhibition” value is 8.95% [at 0.0925 µM].
`O=[N+]([O-])/C(N=Nc1ccccc1)=N\Nc1ccccc1`: the Potency was 31.6 µM (active).
Take `CC(C)OCC(O)CN1CCN(C(c2ccccc2)c2ccccc2)CC1` (stereo unspecified): the Potency is 50.1 µM (active).
As for `COc1ccc(C(=O)Nc2cccc(C(=O)OCc3cc(=O)n4c5c(sc4n3)CCCC5)c2)cc1`, the “activity, negative = inhibition” value is 9.1%.
Still for that read-out and setting: next, `CC1(C)N=C(SCc2ccccc2Cl)c2ccccc2N1`: 58.5%.
Regarding `Cn1c(N)c(C(=O)COC(=O)COc2ccc(Cl)cc2)c(=O)n(C)c1=O`, the activity, negative = inhibition was 17.9% [at 12.7 µM].
With `Cc1ccc2nc(N3C(=O)C(O)=C(C(=O)c4ccco4)C3c3cccc(O)c3)sc2c1` (stereo unspecified), the Potency was 31.6 µM (active).
For `CCOC(=O)c1c(NC(=S)Nc2ccccc2)sc2c1CCN(C)C2`, the Potency is 44.7 µM (active).
With `Cc1ccc2nc(COc3cccc(NC(=O)Nc4ccc(C)c(Cl)c4)c3)cc(=O)n2c1`, the “activity, negative = inhibition” value is 6.7%.
As for `CCCCn1c(=N)c(S(=O)(=O)c2ccccc2)cc2c(=O)n3cccc(C)c3nc21`, the “activity, negative = inhibition” value was 3.44%.
As to `CCOC(=O)c1c(-c2ccc(C)cc2)csc1/N=C(\C)C1=C(O)c2ccccc2C1=O`, the Potency was 28.2 µM (active).
For `CCN(c1ccccc1)S(=O)(=O)c1cc(C(=O)NCc2ccccn2)ccc1C`, the “activity, negative = inhibition” value was 26.1% [at 102 µM].
Same read-out and setting: next, `COc1cccc(NC(=O)CN2C(=O)c3ccccc3Sc3ncccc32)c1`: -3.8%; `COc1cc2[nH]c(=O)n(Cc3ccc(C(=O)NCc4ccc(C)cc4)cc3)c(=O)c2cc1OC`: -1.87%.
On the same count and under the same terms, the same measure for `CCOc1ccc(-c2cc3c(=O)n(CC(=O)NCc4ccc(OC)cc4)ccn3n2)cc1`: 0.34% [at 12.7 µM]; for `O=S(=O)(NCCCCCCNS(=O)(=O)c1c(F)cccc1F)c1ccc2c(c1)OCCO2`: 21.9% [at 2.33 µM].
In the case of `COc1ccc2[nH]c(=O)c(-c3noc(-c4ccc(F)cc4)n3)cc2c1`, the activity, negative = inhibition was -36.9% [at 12.7 µM].
Same read-out and setting: the same measure for `Cc1cc(NC(=O)Cn2nc(C(F)(F)F)c3c2CCCC3)no1`: 2.94%.
On the same count and under the same terms, the same measure for `COc1ccc(NC(=O)C2CCCN(S(=O)(=O)c3c(C)[nH]c(=O)[nH]c3=O)C2)c(OC)c1` (stereo unspecified): 3.84%.
Turning to `CCCCn1c(N)c(N(CCOC)C(=O)CSCC(=O)Nc2cccc(C)c2)c(=O)[nH]c1=O`, the “activity, negative = inhibition” value is 13.6%.
